Laboratory results as given in PubChem BioAssay (NCATS).
Inconclusive results are not listed. Active and inactive are the calls of the source. Unless noted, the call rests on the fitted dose curve; in most records, active means well fitted curve in the direction sought with a large enough effect; inconclusive means small, poorly fitted or top-dose-only effect, or another doubt; inactive means no such curve, though single readings can be large; an effect the other way counts as inactive or inconclusive.

What was measured:
[1] = AP1 Signaling Pathway (AID 357; active means well fitted curve in either direction with a large enough effect, not every such curve was filed as active; further: on the % scale 0 is the no-effect control and ±100 the full control effect); settings: ME-180 AP-1-bla reporter, EGF-induced, beta-lactamase ratio, 5 h; at 7.69 µM (top of the series) unless noted
In short: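 AP-1-bla ME-180 cells with beta-lactamase reporter under AP-1 response element, stimulated with EC50 EGF; compounds titrated, 5 hours at 37 degrees Celsius. CCF4 read at 460/530 nm ratio; positive and negative modulators judged by AC50.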

[2] = biological target: Cytochrome P450 1A2 (Homo sapiens) (UniProt P05177); experiment: p450-cyp1a2 (AID 410; calls by dose curve; further: potency means the concentration at half of the fitted maximal effect)
In short: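 Luminescent demethylation readout: Luciferin-ME (100uM, equal to Km) turned over by 20nM CYP1A2 for 60 min at room temperature after NADPH regeneration addition, following 10 min compound preincubation. Normalization used 57 uM furafylline as full inhibition.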

[3] = Stat Signaling Pathway (AID 446; active means well fitted curve in either direction with a large enough effect, not every such curve was filed as active;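 further: ME-180 cervical cancer cells given 40 pM IL-6 alongside compound; SIE-controlled beta-lactamase reporter measured as 460/530 nm FRET emission ratio; on the % scale 0 is the no-effect control and ±100 the full control effect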)
In short: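 Overnight-plated ME-180 cells bearing a STAT Inducible Element beta-lactamase reporter; 5 h co-exposure to compound and 40 pM IL-6; values normalized to 300 pM IL-6 and 125 nM JAK inhibitor controls.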

[4] = biological target: Glucocorticoid receptor (Homo sapiens) (UniProt P04150); experiment: GR-GFP Redistribution (AID 450;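 active means compounds whose dose series gives a full or clear partial fitted curve of increased nuclear translocation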; further: potency means the concentration at half of the fitted maximal effect); settings: U2OS GR-GFP nuclear translocation, laser cytometry, 2 h
[5] = biological target: Glucocorticoid receptor (Homo sapiens) (UniProt P04150); experiment: GR-EFC Redistribution (AID 451; calls by dose curve; further: potency means the concentration at half of the fitted maximal effect); settings: CHO-K1 GR-EFC translocation, beta-gal luminescence, 2 h
In short: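 CHO-K1 cells stably expressing nuclear-localized β-gal enzyme acceptor and GR fused C-terminally to the enzyme donor fragment; ligand-driven nuclear translocation restores β-gal by complementation. Compounds titrated up to 46 uM final, 2 h at 37 °C; luminescence read.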

[6] = biological target: Mitogen-activated protein kinase 10 (Mus musculus) (UniProt Q61831); experiment: JNK3 AlphaScreen Assay (AID 530; active means well fitted curve in either direction with a large enough effect, not every such curve was filed as active;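 further: kinase came from lysate of stimulated human HepG2 cells; signal reports phosphorylation of biotinylated GST-cJun 1-79 at Ser73 with 10 µM ATP; on the % scale 0 is the no-effect control and ±100 the full control effect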)
In short: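 Phosphorylation of biotinylated GST-cJun(1-79) at Ser73 is measured by AlphaScreen proximity luminescence. Enzyme is JNK3 in HepG2 lysates activated with interleukin-1beta and tumor necrosis factor alpha; ATP is 10 uM final.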

[7] = biological target: 3',5'-cyclic-AMP phosphodiesterase 4B (Homo sapiens) (UniProt Q07343); experiment: qHTS Assay for Inhibitors of PDE-IV (AID 607; active means well fitted activation curve with a large enough effect in the main read-out, with a control signal flat, not every such curve was filed as active; further: % of control where 0% means no effect)
In short: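 Live HEK293 cells with a modified cyclic nucleotide-gated (CNG) channel report intracellular cAMP via membrane-potential dye fluorescence (ex 535/em 590 nm). Endogenous PDE-IV was targeted. Compounds were tested at up to 22.9 uM final; RO 20-1724 100 uM served as control.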

[8] = biological target: Guanine nucleotide-binding protein G(i) subunit alpha-1 (Homo sapiens) (UniProt P63096); experiment: qHTS Assay for Inhibitors of RGS12 GoLoco Motif Activity (Green Fluorophore) (AID 879);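 further: 0% = labeled peptide with Gαi1 and full inhibition = labeled peptide alone without protein; negative values mean loss of peptide binding seen as reduced polarization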
In short: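 A drop in FITC polarization marked displacement of the FITC-tagged RGS12 GoLoco peptide (10 nM) from Gαi1 (50 nM). Compounds were incubated 10 min at room temperature in Tris pH 7.5 buffer containing 150 mM NaCl, 0.1 mM GDP and 0.05% NP40; unlabeled peptide titration served as control.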

[9] = biological target: Cytochrome P450 2C9 (Homo sapiens) (UniProt P11712); experiment: qHTS Assay for Inhibitors and Substrates of Cytochrome P450 2C9 (AID 883); further: on the % scale 0 is the no-effect control and ±100 the full control effect; nearly all actives have a fitted effect of over 60% in size
In short: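 CYP2C9 deoxyluciferin hydroxylation, 37C, 60 min with NADPH regeneration; 10nM enzyme, 100uM Luciferin-H (KM). Glo detection reagent stopped reaction; luminescence normalized to sulphaphenazole (57uM) full inhibition.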

[10] = biological target: Cytochrome P450 3A4 (Homo sapiens) (UniProt P08684); experiment: qHTS Assay for Activators of Cytochrome P450 3A4 (AID 885); further: nearly all actives have a fitted effect of over 65% in size
In short: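 Using 20nM recombinant human CYP3A4 in potassium phosphate (200mM), substrate Luciferin-PPXE at 25uM, luminescent luciferin detection followed a 60-min RT NADPH reaction; data scaled to 57 uM ketoconazole.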

[11] = biological target: Cytochrome P450 2D6 (Homo sapiens) (UniProt P10635); experiment: qHTS Assay for Inhibitors and Substrates of Cytochrome P450 2D6 (AID 891); further: potency means the concentration at half of the fitted maximal effect; nearly all actives have a fitted effect of over 60% in size
In short: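 Luminescent read-out of luciferin formed by 5 nM human CYP2D6 demethylating 30 uM Luciferin-ME EGE (Km level) over 60 min at room temperature after NADPH regeneration addition. Data normalized to full inhibition by 1.43 uM quinidine.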

[12] = qHTS Assay for Identification of Small Molecule Agonists for Hypoxia Response Element Signaling Pathway (AID 914; active means well fitted activation curve with a large enough effect in the signal ratio, with a control signal flat, not every such curve was filed as active; the % refers to the signal ratio; further: % of control where 0% means no effect); settings: ME-180 HRE-bla reporter, beta-lactamase ratio, CoCl2, 17 h; activation: stronger effect = higher value
In short: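 ME-180 cells carrying an HRE-driven beta-lactamase reporter were treated with compounds in a titration series plus an EC50 level of CoCl2 for 17 h at 37 degrees Celsius; CCF4 readout as the 460nm/530nm ratio gave AC50 values.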

[13] = qHTS Assay for Identification of Small Molecule Agonists for Thrombopoietin (TPO) Signaling Pathway (AID 917); further: on the % scale 0 is the no-effect control and ±100 the full control effect
In short: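 Cell-based luciferase reporter screen. Mouse Ba/F3 line stably expressing human TPO receptor; IL-3 removed overnight before plating. Co-treatment with compound and EC50 TPO (26 pM), 24 hrs at 37 C, then luminescence.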

[14] = biological target: Muscarinic acetylcholine receptor M1 (Rattus norvegicus) (UniProt P08482); experiment: qHTS Assay for Antagonists of Acetylcholine Muscarinic M1 Receptor: Kinetic Measurement of Intracellular Calcium Response (AID 943); further: potency means the concentration at half of the fitted maximal effect; nearly all actives have a fitted effect of over 75% in size
In short: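 Antagonism measured as reduction of carbachol-evoked (EC80, 100 nM final) calcium flux in rat M1-CHO cells after 10 min compound exposure. Fluo-4 signal read kinetically; ratio of maximal to basal fluorescence.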

[15] = biological target: Pyruvate kinase (Leishmania mexicana) (UniProt Q27686); experiment: qHTS Validation Assay for Inhibitors of Leishmania Mexicana Pyruvate Kinase (AID 945);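 further: 0% = DMSO only neutral control wells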
In short: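 LmPYK E451W 0.2 nM; 0.5 mM PEP, 0.1 mM ADP, 7 mM MgCl2, 50 mM KCl, imidazole pH 7.2, 0.01% Tween 20, 0.05% BSA; 1 h RT; PKLight luminescence; DMSO-normalized.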

[16] = biological target: Pyruvate kinase PKM (Homo sapiens) (UniProt P14618); experiment: qHTS Assay for Activators of Human Muscle Pyruvate Kinase (AID 954; active means well fitted curve in the direction sought with a large enough effect, not every such curve was filed as active;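 further: 0% = uninhibited enzyme and -100% = no enzyme or full thiadiazolimine inhibition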)
In short: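 Screening used highly purified human pyruvate kinase M2 under submaximal activity, with PEP at its Km and ADP below Km. After an hour at room temperature, ATP was read by luciferase luminescence.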

[17] = biological target: Alpha-galactosidase A (Homo sapiens) (UniProt P06280); experiment: Counterscreen for Glucocerebrosidase Inhibitors: qHTS Assay for Human alpha-Galactosidase at pH 4.5 (AID 992); further: 0% is about no effect
In short: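 Each compound is preincubated briefly with 2 nM enzyme before substrate addition (80 uM); plates then sit 20 min at ambient temperature, are quenched with 1M NaOH/1M glycine, and read fluorometrically.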

[18] = biological target: alpha-glucosidase (Oryza sativa, rice) (UniProt Q653V4); experiment: Counterscreen for Glucocerebrosidase Inhibitors: qHTS Assay for Rice alpha-Glucosidase at pH 5.0 (AID 997);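 further: 0% = full activity with enzyme and -100% = basal without enzyme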
In short: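 Endpoint fluorogenic assay at pH 5.0: compounds (0.7 nM to 77 uM) titrated against 4 nM rice enzyme and 400 uM 4-MU-alpha-glucoside for 20 min at room temperature; NaOH/glycine stop, read ex 365/em 440 nm, Hill-fitted AC50.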

[19] = biological target: DNA repair nuclease/redox regulator APEX1 (Homo sapiens) (UniProt P27695); experiment: qHTS Validation Assay for Inhibitors of the Human Apurinic/apyrimidinic Endonuclease 1 (APE1) (AID 1705)
In short: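 qHTS, 1536-well. APE1 + cpd 15 min RT → 50 nM TAMRA/BHQ-2 THF-abasic dsDNA substrate → kinetic fluorescence, 3 reads/60 s; delta(read3−read1) = reaction progress. No-enzyme buffer = negative control.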

[20] = Counterscreen for APE1 Inhibitors: Fluorescent Dye Displacement Validation Assay (AID 1707);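 further: plate controls were ThO with dsDNA and no compound for no effect and ThO without dsDNA for full effect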
In short: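 Loss of Thiazole Orange fluorescence marks promiscuous DNA binders. The dye (250 nM) is mixed with 50 nM abasic-site dsDNA in pH7.5 Tris buffer containing MgCl2, then compounds are added and emission is read once.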

[21] = qHTS for differential inhibitors of proliferation of Plasmodium falciparum line 7G8 (AID 1815);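 further: potency means the concentration at half of the fitted maximal effect; parasite growth measured after three days of incubation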
[22] = qHTS for differential inhibitors of proliferation of Plasmodium falciparum line GB4 (AID 1816); settings: Potency: Plasmodium falciparum GB4 proliferation inhibition;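 further: potency means the concentration at half of the fitted maximal effect; parasite growth measured after 72 h incubation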
[23] = qHTS for differential inhibitors of proliferation of Plasmodium falciparum line 3D7 (AID 1876); further: potency means the concentration at half of the fitted maximal effect
[24] = qHTS for differential inhibitors of proliferation of Plasmodium falciparum line W2 (AID 1883); settings: Potency: Plasmodium falciparum W2 proliferation inhibition;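 further: potency means the concentration at half of the fitted maximal effect; parasites grown with compound for 72 h before lysis and staining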
[25] = biological target: Ferritin light chain (Equus caballus) (UniProt P02791); experiment: qHTS Validation Assay for Identification of Novel General Anesthetics (AID 2323); further: on the % scale 0 is the no-effect control and ±100 the full control effect
In short: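 Fluorescence at 535 nm (excitation 380 nm) reported loss of 1-AMA binding to horse-spleen apoferritin (10 uM) in PBS with 50% saturated 1-aminoanthracene, after 10 min room-temperature incubation with compound; values from Hill fits of normalized response.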

[26] = biological target: ATP-dependent DNA helicase Q1 (Homo sapiens) (UniProt P46063); experiment: qHTS Validation Assay for Inhibitors of RecQ-Like Dna Helicase 1 (RECQ1) (AID 2353);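 further: plate controls were DMSO vehicle for no effect and enzyme-free control for full effect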
In short: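 RECQ1T1 50 nM; forked duplex (20 bp + 30-nt ss tails) 200 nM, ATP 2 mM final; pH 8.0, 2 mM MgCl2, 2.5 ug/ml poly(dI-dC); 15 min compound preincubation; discontinuous kinetic read over 2 h at RT.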

[27] = biological target: RecQ-like DNA helicase BLM (Homo sapiens) (UniProt P54132); experiment: qHTS Validation Assay for Inhibitors of Bloom's syndrome helicase (BLM) (AID 2364);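 further: plate controls were DMSO vehicle for no effect and enzyme-free control for full effect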
In short: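 BLM 50 nM in 25 mM Tris-HCl pH 8.0, 5 mM NaCl, 2 mM MgCl2, 1 mM DTT, 0.01% Tween-20, 2.5 ug/ml poly(dI-dC); 15 min cpd preinc, RT. Start: 200 nM forked DNA + 2 mM ATP (final). TAMRA read, 2 reads 2 h apart.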

[28] = Validation screen for small molecules that induce DNA re-replication in MCF 10A normal breast cells (AID 463097); further: 0% is about no effect; nearly all actives have a fitted effect of over 60% in size
In short: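 Image-based qHTS: normal breast cells are incubated with compound for 48 hr, stained with Hoechst, and scanned for total nuclear fluorescence. Compounds raising the fraction of nuclei with elevated DNA content count as re-replication inducers.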

[29] = Quantitative high throughput screen for delayed death inhibitors of the malarial parasite plastid, 48 hour incubation (AID 488752); further: on the % scale 0 is the no-effect control and ±100 the full control effect; nearly all actives have a fitted effect of over 65% in size
In short: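 One-generation (48 h) growth assay: a decrease in luciferase signal from an integrated reporter in P. falciparum-infected red cells (0.1% parasitemia, 2% hematocrit) after compound exposure at 37 C indicates parasite inhibition.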

[30] = biological target: M-phase phosphoprotein 8 (Homo sapiens) (UniProt Q99549); experiment: qHTS Validation Assay for Inhibitors for MPP8 Chromodomain Interactions with Methylated Histone Tails (AID 488949);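 further: 50 nM MPP8 with 50 nM peptide preformed then compounds added for 30 min; AlphaScreen signal from MPP8 chromodomain bound to biotinylated H3K9me3 peptide; top concentration of the series differs between compounds; on the % scale 0 is the no-effect control and ±100 the full control effect; nearly all actives have a fitted effect of over 55% in size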
In short: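 50 nM MPP8 + 50 nM b-H3K9me3 peptide, PBS pH 7.4/0.01% Tween-20, 30 min RT; + cpd 30 min RT; + AlphaScreen donor/Ni-chelate acceptor beads 10 ug/mL final, 30 min dark; luminescence read.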

[31] = biological target: Transient receptor potential cation channel subfamily V member 1 (Homo sapiens) (UniProt Q8NER1); experiment: HTS Assay for Compounds that Act as Enhancers of the Vanilloid Receptor 1 (AID 488979); further: 0% is about no effect
In short: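 TRPV1-expressing cells loaded with Fluo-8 calcium dye; compounds added and calcium influx read kinetically for 3 min (agonist phase), then capsaicin at EC20 added and read 2 min more for enhancement. Fluorescence ex 480/em 520 nm.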

[32] = biological target: Thyrotropin receptor (Homo sapiens) (UniProt P16473); experiment: qHTS Assay for Antagonists of the Thyroid Stimulating Hormone Receptor (AID 488980); further: 0% is about no effect
In short: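 Readout is cAMP by HTRF competition between cellular cAMP and cAMP-d2 for a cryptate-labelled antibody. Antagonism was assessed in TSHR-transfected HEK293 cells stimulated with 4 nM TSH (EC80, final) in the presence of RO 20-1724.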

[33] = biological target: Thyrotropin-releasing hormone receptor (Homo sapiens) (UniProt P34981); experiment: qHTS for Small Molecule Agonists and Allosteric Enhancers of Human TRH Receptor: Validation Screen for Agonists (AID 493127;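 active means calcium activation more than 3 SD above the typical response in the agonist read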;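 further: intracellular calcium rise by fluo-8 fluorescence before TRH EC20 addition; 0% is about no effect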); settings: TRH receptor agonist cell assay; at 2 µM; stronger effect = higher value
In short: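 Compound-evoked intracellular calcium release in fluo-8-loaded TRHR cells, read kinetically on FDSS (Ex 480/Em 530, 1 s/cycle) after 23 nL pintool transfer. Agonist phase preceded 10 nM TRH EC20 addition.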

[34] = biological target: Galactokinase (Homo sapiens) (UniProt P51570); experiment: qHTS Validation Assay for Inhibitors of Human Galactokinase (GALK) (AID 493189); further: 0% is about no effect
In short: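 5 nM GALK / 100 uM galactose / 35 uM ATP, 20 mM HEPES pH8.0, 5 mM MgCl2, 60 mM NaCl, 1 mM DTT, 0.01% BSA (final). RT 1 h; Kinase-Glo Plus luminescence.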

[35] = biological target: Voltage-gated inwardly rectifying potassium channel KCNH2 (Homo sapiens) (UniProt Q12809); experiment: qHTS Assay for Small Molecule Inhibitors of the Human hERG Channel Activity (AID 588834);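 further: potency means the concentration at half of the fitted maximal effect; lower thallium flux fluorescence means stronger hERG block; nearly all actives have a fitted effect of over 50% in size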
In short: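 Step 1: BacMam hERG transduction of U2OS, 4 hrs RT. Step 2: overnight 37 °C, plate 2000 cells/well, 4 hr. Step 3: FluxOR load, compound 10 min, stimulate, read fluorescence.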

Chain of Glucocorticoid receptor (Homo sapiens) (P04150 whole entry, looked up, the tested form may be a part): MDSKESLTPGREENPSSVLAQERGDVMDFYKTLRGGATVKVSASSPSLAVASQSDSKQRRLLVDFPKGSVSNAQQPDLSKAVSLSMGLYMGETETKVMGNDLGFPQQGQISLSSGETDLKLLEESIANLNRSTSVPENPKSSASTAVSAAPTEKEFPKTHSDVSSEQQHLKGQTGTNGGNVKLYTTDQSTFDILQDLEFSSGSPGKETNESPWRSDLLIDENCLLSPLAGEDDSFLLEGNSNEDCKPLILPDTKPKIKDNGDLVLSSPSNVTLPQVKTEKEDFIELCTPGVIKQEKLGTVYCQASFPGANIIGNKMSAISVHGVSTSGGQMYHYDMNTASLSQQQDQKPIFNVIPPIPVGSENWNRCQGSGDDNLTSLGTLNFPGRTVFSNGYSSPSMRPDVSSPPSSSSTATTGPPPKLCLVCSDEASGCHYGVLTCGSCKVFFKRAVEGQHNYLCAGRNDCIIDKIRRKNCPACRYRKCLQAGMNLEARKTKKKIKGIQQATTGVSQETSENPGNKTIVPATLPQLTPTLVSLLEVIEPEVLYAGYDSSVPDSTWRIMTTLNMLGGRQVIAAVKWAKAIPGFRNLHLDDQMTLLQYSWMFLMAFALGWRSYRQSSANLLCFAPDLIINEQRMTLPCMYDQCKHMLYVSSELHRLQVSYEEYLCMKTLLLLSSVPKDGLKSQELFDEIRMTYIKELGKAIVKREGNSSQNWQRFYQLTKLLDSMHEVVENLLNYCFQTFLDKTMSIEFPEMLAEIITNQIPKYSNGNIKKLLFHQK
Chain of Thyrotropin-releasing hormone receptor (Homo sapiens) (P34981 whole entry, looked up): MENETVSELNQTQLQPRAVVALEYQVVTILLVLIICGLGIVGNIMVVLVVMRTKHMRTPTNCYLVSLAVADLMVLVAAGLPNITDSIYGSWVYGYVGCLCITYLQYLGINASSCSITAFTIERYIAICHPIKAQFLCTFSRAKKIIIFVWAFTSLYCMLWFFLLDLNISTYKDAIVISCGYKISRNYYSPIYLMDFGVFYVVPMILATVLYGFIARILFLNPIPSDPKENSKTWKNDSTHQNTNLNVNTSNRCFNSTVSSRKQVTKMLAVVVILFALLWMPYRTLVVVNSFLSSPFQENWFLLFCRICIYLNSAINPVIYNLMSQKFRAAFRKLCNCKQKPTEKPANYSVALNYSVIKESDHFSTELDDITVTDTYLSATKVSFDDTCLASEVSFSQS
Chain of 3',5'-cyclic-AMP phosphodiesterase 4B (Homo sapiens) (Q07343 whole entry, looked up): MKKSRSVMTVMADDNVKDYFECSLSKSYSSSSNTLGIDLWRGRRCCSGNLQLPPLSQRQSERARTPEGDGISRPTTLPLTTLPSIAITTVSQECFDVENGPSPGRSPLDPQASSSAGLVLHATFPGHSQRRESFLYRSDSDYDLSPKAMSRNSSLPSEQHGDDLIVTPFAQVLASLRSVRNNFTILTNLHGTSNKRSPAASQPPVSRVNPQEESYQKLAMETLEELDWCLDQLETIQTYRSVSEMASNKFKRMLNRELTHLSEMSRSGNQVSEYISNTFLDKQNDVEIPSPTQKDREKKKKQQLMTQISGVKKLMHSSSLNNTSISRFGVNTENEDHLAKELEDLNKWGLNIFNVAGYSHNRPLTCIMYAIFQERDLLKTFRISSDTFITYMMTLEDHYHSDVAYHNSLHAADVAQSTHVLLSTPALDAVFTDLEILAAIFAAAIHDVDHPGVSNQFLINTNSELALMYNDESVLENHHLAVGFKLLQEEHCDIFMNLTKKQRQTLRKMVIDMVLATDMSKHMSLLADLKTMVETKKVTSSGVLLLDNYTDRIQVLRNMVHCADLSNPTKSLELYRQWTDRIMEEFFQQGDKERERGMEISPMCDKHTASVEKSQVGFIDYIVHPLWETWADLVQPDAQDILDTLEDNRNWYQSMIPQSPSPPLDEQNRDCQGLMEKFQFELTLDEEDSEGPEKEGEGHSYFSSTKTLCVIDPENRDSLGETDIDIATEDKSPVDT
Chain of Pyruvate kinase PKM (Homo sapiens) (P14618 whole entry, looked up): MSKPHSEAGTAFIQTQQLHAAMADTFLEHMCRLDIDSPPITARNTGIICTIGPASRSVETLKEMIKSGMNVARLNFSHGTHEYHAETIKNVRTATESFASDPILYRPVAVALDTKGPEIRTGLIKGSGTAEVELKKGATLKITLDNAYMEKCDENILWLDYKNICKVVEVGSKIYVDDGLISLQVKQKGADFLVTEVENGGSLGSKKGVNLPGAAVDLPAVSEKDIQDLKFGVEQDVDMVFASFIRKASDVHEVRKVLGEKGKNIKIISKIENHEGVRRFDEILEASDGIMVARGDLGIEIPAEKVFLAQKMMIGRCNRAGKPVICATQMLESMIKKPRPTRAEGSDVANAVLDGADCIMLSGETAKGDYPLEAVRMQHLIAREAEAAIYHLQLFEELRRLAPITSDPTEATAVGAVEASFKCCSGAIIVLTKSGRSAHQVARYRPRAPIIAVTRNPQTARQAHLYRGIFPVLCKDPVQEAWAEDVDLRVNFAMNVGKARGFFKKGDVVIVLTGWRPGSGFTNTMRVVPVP
Chain of Pyruvate kinase (Leishmania mexicana) (Q27686 2-499 E452W): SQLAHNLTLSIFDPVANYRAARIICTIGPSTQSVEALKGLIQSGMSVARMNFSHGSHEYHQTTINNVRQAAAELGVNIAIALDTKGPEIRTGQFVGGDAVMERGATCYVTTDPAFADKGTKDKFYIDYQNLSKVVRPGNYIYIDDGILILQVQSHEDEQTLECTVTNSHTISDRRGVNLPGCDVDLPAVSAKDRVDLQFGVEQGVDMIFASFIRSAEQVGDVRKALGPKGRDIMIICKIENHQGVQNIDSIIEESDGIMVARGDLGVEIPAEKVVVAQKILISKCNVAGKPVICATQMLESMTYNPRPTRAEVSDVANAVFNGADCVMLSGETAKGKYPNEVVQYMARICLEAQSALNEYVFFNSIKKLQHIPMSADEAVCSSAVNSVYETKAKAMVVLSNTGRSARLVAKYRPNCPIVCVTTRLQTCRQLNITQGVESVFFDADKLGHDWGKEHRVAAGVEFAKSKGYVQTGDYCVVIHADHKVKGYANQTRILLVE
Chain of RecQ-like DNA helicase BLM (Homo sapiens) (P54132 whole entry, looked up): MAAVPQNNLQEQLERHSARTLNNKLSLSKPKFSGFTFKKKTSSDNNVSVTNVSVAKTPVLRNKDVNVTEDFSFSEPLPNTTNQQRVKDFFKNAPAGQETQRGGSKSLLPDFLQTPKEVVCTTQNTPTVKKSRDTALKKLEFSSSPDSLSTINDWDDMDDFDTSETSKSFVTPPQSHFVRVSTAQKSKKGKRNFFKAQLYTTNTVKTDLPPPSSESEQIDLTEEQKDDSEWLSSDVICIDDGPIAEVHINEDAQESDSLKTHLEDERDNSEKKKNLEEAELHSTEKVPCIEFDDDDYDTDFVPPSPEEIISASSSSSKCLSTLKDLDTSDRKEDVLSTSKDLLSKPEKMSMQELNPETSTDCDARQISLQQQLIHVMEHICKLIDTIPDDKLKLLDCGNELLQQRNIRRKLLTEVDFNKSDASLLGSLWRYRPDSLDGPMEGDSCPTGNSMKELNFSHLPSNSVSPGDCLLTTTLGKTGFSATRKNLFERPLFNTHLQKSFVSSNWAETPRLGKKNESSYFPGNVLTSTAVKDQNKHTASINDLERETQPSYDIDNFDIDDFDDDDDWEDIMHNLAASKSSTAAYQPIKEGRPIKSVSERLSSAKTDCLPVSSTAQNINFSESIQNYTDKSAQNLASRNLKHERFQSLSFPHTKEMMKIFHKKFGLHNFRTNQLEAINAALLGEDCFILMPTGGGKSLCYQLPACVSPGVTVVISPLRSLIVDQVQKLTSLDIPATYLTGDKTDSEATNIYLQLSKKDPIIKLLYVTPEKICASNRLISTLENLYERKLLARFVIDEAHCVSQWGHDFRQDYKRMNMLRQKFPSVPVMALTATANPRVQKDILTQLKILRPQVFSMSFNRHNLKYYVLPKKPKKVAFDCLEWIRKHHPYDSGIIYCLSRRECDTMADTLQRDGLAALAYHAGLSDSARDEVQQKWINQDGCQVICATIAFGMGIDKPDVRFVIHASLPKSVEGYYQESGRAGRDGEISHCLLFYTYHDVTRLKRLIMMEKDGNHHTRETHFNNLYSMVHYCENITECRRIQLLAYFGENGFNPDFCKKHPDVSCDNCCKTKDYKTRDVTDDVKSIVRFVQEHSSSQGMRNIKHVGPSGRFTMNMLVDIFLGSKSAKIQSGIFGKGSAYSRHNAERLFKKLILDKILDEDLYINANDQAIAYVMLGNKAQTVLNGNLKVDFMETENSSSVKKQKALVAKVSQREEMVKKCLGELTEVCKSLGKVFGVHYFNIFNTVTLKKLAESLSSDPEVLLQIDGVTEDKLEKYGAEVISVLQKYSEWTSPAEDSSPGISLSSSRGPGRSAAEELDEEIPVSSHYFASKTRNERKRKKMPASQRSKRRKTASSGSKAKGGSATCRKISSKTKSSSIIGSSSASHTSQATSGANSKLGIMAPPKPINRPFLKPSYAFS
Chain of Cytochrome P450 3A4 (Homo sapiens) (P08684 whole entry, looked up): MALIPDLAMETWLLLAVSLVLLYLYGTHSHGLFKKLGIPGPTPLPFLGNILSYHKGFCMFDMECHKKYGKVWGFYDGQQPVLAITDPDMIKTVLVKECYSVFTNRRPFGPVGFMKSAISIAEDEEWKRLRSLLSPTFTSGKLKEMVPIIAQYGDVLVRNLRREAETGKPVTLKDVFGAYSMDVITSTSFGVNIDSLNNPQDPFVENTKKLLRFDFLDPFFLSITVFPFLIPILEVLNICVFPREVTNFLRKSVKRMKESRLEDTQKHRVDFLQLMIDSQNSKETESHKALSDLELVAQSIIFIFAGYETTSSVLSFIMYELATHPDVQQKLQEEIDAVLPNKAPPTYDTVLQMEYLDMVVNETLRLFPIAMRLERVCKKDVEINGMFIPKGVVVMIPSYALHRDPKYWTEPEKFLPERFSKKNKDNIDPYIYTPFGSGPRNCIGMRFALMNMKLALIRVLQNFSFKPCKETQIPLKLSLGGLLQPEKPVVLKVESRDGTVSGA
Chain of Ferritin light chain (Equus caballus) (P02791 2-175 limits assumed): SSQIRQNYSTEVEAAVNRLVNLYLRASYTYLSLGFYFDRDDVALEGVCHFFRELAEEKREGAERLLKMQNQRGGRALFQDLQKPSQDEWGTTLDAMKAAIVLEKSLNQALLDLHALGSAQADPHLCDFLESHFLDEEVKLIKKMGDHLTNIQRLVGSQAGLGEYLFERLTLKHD

CCCCN1CCC(COC(=O)c2cc(Cl)c(N)c3c2OCCO3)CC1
active: Potency [2] 12.6 µM | Potency [11] 1.26 µM | Potency [14] 5.62 µM | Potency [21] 10 µM | Potency [22] 12.6 µM | Potency [23] 8.91 µM | Potency [24] 7.08 µM | Potency [35] 2.24 µM
inactive: activity change, negative = inhibition [1] -2.87% [at 38 µM] | outcome [3] | Potency [4] > 46 µM | Potency [5] > 46 µM | Potency [6] | Potency [7] | Potency [8] | Potency [9] | outcome [10] | activation [12] 7.22% | outcome [13] | outcome [15] | outcome [16] | outcome [17] | outcome [18] | Potency [19] | outcome [20] | outcome [25] | outcome [26] | Potency [27] | Potency [28] | Potency [29] | Potency [30] | outcome [31] | outcome [32] | activation [33] 1.19% | outcome [34]
